Experimental data taken from the supplement of paper PMC6555819.

system: RARa:RXR (NR concentration 270 nM, RXRa partner concentration 90 nM); experiment: PBM binding z-score (relative to random genomic background probes); higher = stronger binding; sequences stand for … in GC…GCGATTGACAGCGTAGAATGAAGG
Method in brief: (§1)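 Random background probes are the reference for binding z-scores. These scores derive from regression-normalized fluorescence on custom Agilent 4×180K protein-binding microarrays incubated 1 h with ligand-free nuclear receptor dimers. Binding was detected with antibodies against each partner (one per run).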

Sequence	PBM binding z-score
TCTGCGAGGTCAGTTGGTCAGCTAACGAGCTGCC	2.68
AGAATGAGGTTACCAAAGATCCGGGAAACGCTTG	1.76
GCTAGCAGGCCATTTGGGTCACTCCATGACGGGC	0.126
CTCGAAAGGTCGGTTGAGGTGAGGATACGGATAA	2.64
CCTATTAGTTGACCATAATGGCAACCGAAGCTCG	0.673
CCTACTGGACCACGAAAGGTCATTGATTCAGTGA	5.61
CTTCAAAGTTCAAGGTAACGTAACAGAAAGCAGC	3.32
TCGAGTAGGTTACCAATCGGGCATTCAGCTTTCT	-0.172
AGAACGAGGGCAATGAGATGATAGCACGGGTGGC	0.235
CCGAGTAGGTTTTGGGGCATTCAGGCAACGGTGA	0.2
CCTATTAGTTGACCATAAGTGCAACCGAAGCTCG	0.812
TCATATAGGTAAATGCTAGGTGAAAGTTCGATCT	1.61
CGTCCAAGGTCAGAGCGGTCAGTGAATGCCGAGT	3.14
TAGCCTAGGTCCTGGGCCAGTATACCACGCGAAC	-0.567
GGAACGACGGCAAAGTTGATAGCATCTGTCGACG	0.0195
GTACCAAGGTGAGTAGGTCGTTGATGAGTAGGCG	0.391
CGAACTAGGTCCAGGACAGTGAATCTCCGCACGC	-0.417

system: RARa homodimer (NR concentration 270 nM); experiment: as above
Method in brief: as §1

Sequence	PBM binding z-score
ATCTCTAGGTAAGACACAGTTCAGTGAAGAACGC	1.69
CCGACTGGGGCAAGGTTACGATAACGCACAGCCA	-0.286
AATACAGGGTCACTAGTCCAGAGTAGGTACGAAT	1.03
ACTTACTGGTCAACGAGGTTATAGCACGCGTATA	1.23
TAGCCTAGGTCATTCAGCGGCCAGTATAGAAAGC	-0.474
CCTACTGGGCCATCAGGTCATTCATATCAACGTT	0.469
CCTACTGGCCCATTCAGAGGTCATTGATCATATG	1.58
GCTTGTAGTTCAAGGTTAAGAAAGACTAAGCTAA	0.195
TCTAGTTGGTCACTGAGGTCACACACGACGGGTA	2.05
ACTGACGGGTCAACGAGGTTATAGCACGCGTATA	0.626
ATCTCTAGGTAAGACGCAGTTCAGTGAAGAACGC	0.278
GGAATGAGGGCAAAGTTGATAGCATCTGTCGACG	0.171
CGTCCAAGGTCAAGGTCAGTAAAAGAGACTCGAA	3.01
TCTATTAGTTGATTAGGGCTACCGAAACAGCGGA	0.748
TCTAGTTGGTCAAAGATCACACACTCGAAATGCG	0.928
AGTCAGAGTTCAGGACGAGGTAACGTAAAGCACG	0.511
CGAACTAGGTCACGGACAGTGAATCTCCGCACGC	1.22
TCATATAGGTAAAAGCTAGGTGAAAGTCCGATCT	0.436
TCGAGTAGGTAACCAATGGGGCATTCAGCTTTCT	-0.817
TCGAGTAGGTTAGCAATGGGGCATTCAGCTTTCT	-0.474

Sequence	PBM binding z-score
ATGTCTAGGTAACCAAGTTCAGTGAATGCCGAAC	-0.202
TCTATTAGTTGAAGGGCAAGCGACGAGTCCGTTT	0.687
TCTGCGAGGTCAGTTGGTCAGCTAACGAGCTGCC	-0.6
AGAATGAGGTTACCAAAGATCCGGGAAACGCTTG	0.0139
GCTAGCAGGCCATTTGGGTCACTCCATGACGGGC	-0.604
CTCGAAAGGTCGGTTGAGGTGAGGATACGGATAA	0.262
CCTATTAGTTGACCATAATGGCAACCGAAGCTCG	2.52
CCTACTGGACCACGAAAGGTCATTGATTCAGTGA	2.84
CTTCAAAGTTCAAGGTAACGTAACAGAAAGCAGC	1.72
TCGAGTAGGTTACCAATCGGGCATTCAGCTTTCT	-0.843
AGAACGAGGGCAATGAGATGATAGCACGGGTGGC	0.363
CCGAGTAGGTTTTGGGGCATTCAGGCAACGGTGA	0.947
CCTATTAGTTGACCATAAGTGCAACCGAAGCTCG	2.6
TCATATAGGTAAATGCTAGGTGAAAGTTCGATCT	1.71
CGTCCAAGGTCAGAGCGGTCAGTGAATGCCGAGT	0.595
TAGCCTAGGTCCTGGGCCAGTATACCACGCGAAC	-1.37
GGAACGACGGCAAAGTTGATAGCATCTGTCGACG	-0.6
GTACCAAGGTGAGTAGGTCGTTGATGAGTAGGCG	0.166
CGAACTAGGTCCAGGACAGTGAATCTCCGCACGC	-0.0938

system: RARb:RXRa (NR concentration 270 nM, RXRa partner concentration 90 nM); experiment: as above
Method in brief: as §1

Sequence	PBM binding z-score
ATCTCTAGGTAAGACACAGTTCAGTGAAGAACGC	0.924
CCGACTGGGGCAAGGTTACGATAACGCACAGCCA	1.66
AATACAGGGTCACTAGTCCAGAGTAGGTACGAAT	3.99
ACTTACTGGTCAACGAGGTTATAGCACGCGTATA	2.09
TAGCCTAGGTCATTCAGCGGCCAGTATAGAAAGC	3.92
CCTACTGGGCCATCAGGTCATTCATATCAACGTT	2.01
CCTACTGGCCCATTCAGAGGTCATTGATCATATG	2.81
GCTTGTAGTTCAAGGTTAAGAAAGACTAAGCTAA	2.61
TCTAGTTGGTCACTGAGGTCACACACGACGGGTA	4
ACTGACGGGTCAACGAGGTTATAGCACGCGTATA	3.87
ATCTCTAGGTAAGACGCAGTTCAGTGAAGAACGC	0.0267
GGAATGAGGGCAAAGTTGATAGCATCTGTCGACG	2.36
CGTCCAAGGTCAAGGTCAGTAAAAGAGACTCGAA	5.53
TCTATTAGTTGATTAGGGCTACCGAAACAGCGGA	0.309
TCTAGTTGGTCAAAGATCACACACTCGAAATGCG	1.3
AGTCAGAGTTCAGGACGAGGTAACGTAAAGCACG	3.62
CGAACTAGGTCACGGACAGTGAATCTCCGCACGC	4.35
TCATATAGGTAAAAGCTAGGTGAAAGTCCGATCT	0.407
TCGAGTAGGTAACCAATGGGGCATTCAGCTTTCT	0.0352
TCGAGTAGGTTAGCAATGGGGCATTCAGCTTTCT	0.542

Sequence	PBM binding z-score
ATGTCTAGGTAACCAAGTTCAGTGAATGCCGAAC	1.21
TCTATTAGTTGAAGGGCAAGCGACGAGTCCGTTT	1.53
TCTGCGAGGTCAGTTGGTCAGCTAACGAGCTGCC	4.51
AGAATGAGGTTACCAAAGATCCGGGAAACGCTTG	2.05
GCTAGCAGGCCATTTGGGTCACTCCATGACGGGC	1.39
CTCGAAAGGTCGGTTGAGGTGAGGATACGGATAA	3.18
CCTATTAGTTGACCATAATGGCAACCGAAGCTCG	0.621
CCTACTGGACCACGAAAGGTCATTGATTCAGTGA	4.02
CTTCAAAGTTCAAGGTAACGTAACAGAAAGCAGC	5.1
TCGAGTAGGTTACCAATCGGGCATTCAGCTTTCT	0.778
AGAACGAGGGCAATGAGATGATAGCACGGGTGGC	2.05
CCGAGTAGGTTTTGGGGCATTCAGGCAACGGTGA	0.205
CCTATTAGTTGACCATAAGTGCAACCGAAGCTCG	0.81
TCATATAGGTAAATGCTAGGTGAAAGTTCGATCT	0.871
CGTCCAAGGTCAGAGCGGTCAGTGAATGCCGAGT	4.58
TAGCCTAGGTCCTGGGCCAGTATACCACGCGAAC	-0.156
GGAACGACGGCAAAGTTGATAGCATCTGTCGACG	-0.341
GTACCAAGGTGAGTAGGTCGTTGATGAGTAGGCG	1.16
CGAACTAGGTCCAGGACAGTGAATCTCCGCACGC	0.00636
